Data from PubChem BioAssay (NCI).
The panel holds about 79,000 compounds, 15% with a hit somewhere; the sample as a whole holds those more often. Cut-off read from the data, not from the text of the source: active = growth inhibition above about 70%; inactive = the rest.

Columns and labels:
[1] = NCI Yeast Anticancer Drug Screen. Data for the rad50 strain (AID 155);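 note: 0% = growth of vehicle-only cultures of the same strain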; conditions: S. cerevisiae rad50 strain growth inhibition; at 50.0 µM; hits give high values
Summary of the method: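 Yeast carrying a defined DNA repair defect were exposed to test compounds, and growth was compared with vehicle-treated controls to give percent inhibition.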

[2] = NCI Yeast Anticancer Drug Screen. Data for the mec2-1 strain (AID 157); conditions: S. cerevisiae mec2-1 strain, at 50.0 µM, hits give high values
Summary of the method: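 mec2-1 yeast strain, carrying an alteration in DNA damage repair or cell cycle control, was exposed to compounds; growth inhibition was measured relative to vehicle-treated controls.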

[3] = NCI Yeast Anticancer Drug Screen. Data for the sgs1 mgt1 strain (AID 161);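 note: 0% = growth of cultures given vehicle only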; conditions: S. cerevisiae sgs1 mgt1 strain, at 50.0 µM, hits give high values
Summary of the method: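 This yeast growth screen uses a strain with defined DNA-repair lesions; compound-treated growth is compared with vehicle-treated growth.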

[4] = NCI Yeast Anticancer Drug Screen. Data for the cln2 rad14 strain (AID 165);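 note: 0% = growth equal to vehicle treated cultures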; conditions: S. cerevisiae cln2 rad14 strain, at 50.0 µM, hits give high values
Summary of the method: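 Yeast carrying cln2 and rad14 alterations (cell cycle control and DNA damage repair) were exposed to compounds. Growth inhibition was measured against vehicle-treated controls.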

[5] = NCI Yeast Anticancer Drug Screen. Data for the bub3 strain (AID 167); conditions: S. cerevisiae bub3 mutant strain, at 50.0 µM, hits give high values
Summary of the method: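 Compounds were applied to a genetically altered yeast strain carrying a cell-cycle control defect. Growth inhibition was scored against vehicle-treated controls.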

[6] = NCI Yeast Anticancer Drug Screen. Data for the mlh1 rad18 strain (AID 175); conditions: S. cerevisiae mlh1 rad18 strain growth inhibition; at 50.0 µM; hits give high values
Summary of the method: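 Growth inhibition of the yeast strain was measured after compound exposure and expressed relative to vehicle-treated controls. The strain carries defined defects in DNA damage repair.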

Measured: growth inhibition

[N-]=[N+]=NCC1OCOC1C1OCOC1CN=[N+]=[N-] (centres undefined)
inactive: [1] -6.85% | [2] 10.6% | [3] -4.05% | [4] -33.7% | [5] 4.2% | [6] -3.5%

CCN(CC)CCCC#N
inactive: [1] -5.25% | [2] 4.7% | [3] -8.8% | [4] -13% | [5] -2.6% | [6] -2.85%

Nc1ccc2nc3c4ccccc4c(O)n3nc2c1
inactive: [1] -18.5% | [2] -9.15% | [3] -18.6% | [4] -47.9% | [5] -6.2% | [6] 14.6%

NC(=O)C(=O)c1cc(Cl)c(Cl)c(Cl)c1Cl
inactive: [1] -12.3% | [2] -13.5% | [3] 12.4% | [4] -9% | [5] -5.15% | [6] -4.15%

CCCCOCN(COCCCC)CC(C)(C)C
inactive: [1] 20.9% | [2] 14.7% | [3] -10.8% | [4] 14.7% | [5] 19.4% | [6] 19.3%

O=C(O)c1ccc(S(=O)(=O)c2ccccc2[N+](=O)[O-])cc1
inactive: [1] -12.9% | [2] -10.3% | [3] -35.8% | [4] -19% | [5] -12.1% | [6] -38.6%

Cc1ccc(C(=O)c2ccccc2Cc2ccc3ccccc3c2)cc1
inactive: [1] 13.8% | [2] 0.8% | [3] 6.3% | [4] 1.35% | [5] 61.2% | [6] -0.25%

CCOC(=O)C(Cl)(NC(=O)NC(Cl)(C(=O)OCC)C(F)(F)F)C(F)(F)F (centres undefined)
inactive: [1] 3.8% | [2] 23.8% | [3] -0.85% | [4] -1.75% | [5] 3.2% | [6] 6.65%

CC(Br)CCl (centres undefined)
inactive: [1] 26.4% | [2] 17.1% | [3] 22.1% | [4] 2.1% | [5] 14.4% | [6] 39.2%

c1ccc2c(c1)N=C(NNC1=Nc3ccccc3SC1)CS2
inactive: [1] 2.35% | [2] -2.85% | [3] 2.4% | [4] -0.55% | [5] 1.25% | [6] 0.65%

COC(=O)C1(O)CCC(C)CC1 (centres undefined)
inactive: [1] 14.4% | [2] -9.25% | [3] -8.65% | [4] -26.3% | [5] 2.1% | [6] 14.8%

NC(=S)CNC(=O)c1ccccc1
inactive: [1] -28.6% | [2] -33.1% | [3] -29.3% | [4] -9.55% | [5] -11.8% | [6] 9.6%

CCOC(=O)c1[nH]c(CC(=O)O)c(C(=O)OCC)c1C
inactive: [1] -6.8% | [2] 3% | [3] 9% | [4] -44.9% | [5] 3.9% | [6] 5.1%

OC[C@@H]1C2CCC([C@@H]1CO)C2(Cc1ccccc1)Cc1ccccc1
inactive: [1] 5.9% | [2] 26.9% | [3] 9.45% | [4] -73% | [5] 4.95% | [6] -11.2%

C=CCN1C(=O)NC(=O)C1c1ccsc1 (centres undefined)
inactive: [1] -14.7% | [2] -0.25% | [3] -22.2% | [4] -34.2% | [5] -1.45% | [6] 2.6%

CC(=O)NNC(=S)N/C=C(\C#N)S(=O)(=O)c1ccc(C)cc1
inactive: [1] -44.5% | [2] -26.4% | [3] -35.5% | [4] -61.3% | [5] -25.8% | [6] -37.6%

Cc1ccc(CC(=S)N2CCOCC2)cc1
inactive: [1] 19.8% | [2] 24.2% | [3] 10.8% | [4] 10.9% | [5] 25.2% | [6] 16.6%

Cc1c(Cl)cccc1NC(=O)Oc1ccc(Cl)cc1
inactive: [1] 1.75% | [2] -2.75% | [3] -5.6% | [4] -7.45% | [5] -9.7% | [6] -4.05%

CCOC(=O)[C@H]1CS[C@]2(c3ccco3)CC(=O)N12
inactive: [1] 14.4% | [2] 8.1% | [3] -12.6% | [4] -36.2% | [5] 1.6% | [6] 44.1%
